# Most compounds without a hit are left out; they make up all but 3.2% or so of the library.
# GALK inh – galactokinase (human) inhibition; Potency, µM (doses to about 57.5 µM), for the others: top-dose activity change, negative = inhibition, actives largely listed as inhibitors; Purified GALK, Kinase-Glo residual ATP luminescence; 0.007% of 270,000 active; further: potency means the concentration at half of the fitted maximal effect
#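 Kinase-Glo Plus luminescence measured ATP left after a 1 h room-temperature reaction. The reaction used 5 nM GALK, 100 uM galactose and 35 uM ATP at pH 8.0 (20 mM HEPES, 5 mM MgCl2, 60 mM NaCl, 1 mM DTT, 0.01% BSA).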
# USP2a block – blocks human ubiquitin-specific protease USP2a; O75604; USP2 core, Ub-CHOP2 coupled fluorogenic reporter, 485/531; Potency, µM (top dose mostly 38.3 µM), for the others: at the top dose activity change, negative = inhibition, actives largely listed as inhibitors; 0.01% of 330,000 active; AID 463254;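 further: potency means the concentration at half of the fitted maximal effect; plate controls were DMSO wells for no effect and full inhibition by NEM control for full effect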
#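 USP2 core (10nM final) preincubated 30min RT with compound in 20mM Tris-HCl pH 8.0, 2mM CaCl2, 2mM beta-mercaptoethanol, 0.05% CHAPS; 25nM Ub-CHOP2 plus 25nM reporter substrate added, fluorescence (Ex485/Em531) read after 60min.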
# Coupling enz – inhibits coupling enzyme system, counter-screen for aldolase hits | coupling enzyme system counterscreen, AmpLite Red fluorescence | activity change, negative = inhibition, % at 58.2 µM, hits read low | 0.67% of 290,000 active; in the data active means activity change below about -30%
#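 Counterscreen of the coupled detection system alone, without aldolase: glyceraldehyde-3-phosphate coupling enzymes plus AmpLite Red readout. Compounds at 57.5 uM final, 10 min RT preincubation, 20 min RT reaction, fluorescence 525/598 nm.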
# USP1-UAF1 inh – inhibitors of human USP1/UAF1 deubiquitinase. recombinant USP1/UAF1, Ub-Rhodamine cleavage fluorescence. AID 743255. O94782. Potency, µM (series often up to 57.1 µM), for the others: at the highest dose activity change, negative = inhibition, actives largely listed as inhibitors. 0.23% of 390,000 active; further: potency means the concentration at half of the fitted maximal effect; nearly all actives have a fitted effect of over 60% in size
#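 USP1/UAF1 complex at 1 nM was preincubated with compound for 15 min at room temperature, then Ub-Rho substrate (150nM final) was added. Fluorescence (480/540 nm) was read kinetically, 6 reads every 60 seconds.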
# VDR inh – vitamin D3 receptor (human) inhibition; AID 504847; 0.93% of 400,000 active; VDR-SRC2-3 peptide fluorescence polarization, 2 h; Potency, µM, without a hit: max response, negative = inhibition, usual class: inhibitors; further: potency means the concentration at half of the fitted maximal effect
#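 Reagent solutions, kept cold and dark, are dispensed first; compounds are then pinned in at 23 nl, plates briefly spun, and incubated 2 h at ambient temperature. Inhibition of VDR–SRC2-3 peptide binding is read by fluorescence polarization.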
# PLK1 PBD inh – inhibitors of human PLK1 polo-box domain binding. Plk1 PBD binding of FITC phosphopeptide, fluorescence polarization. Potency, µM, without a hit: max response, negative = inhibition, most hits filed as inhibitors. 2.8% of 360,000 active. AID 720504; further: potency means the concentration at half of the fitted maximal effect; series mostly up to about 57 µM; nearly all actives have a fitted effect of over 65% in size
# Active calls of the source: *; ? = inconclusive; . = no result shown. Unless noted, the call rests on the fitted dose curve; in most records, active means well fitted curve in the direction sought with a large enough effect; inconclusive means small, poorly fitted or top-dose-only effect, or another doubt; inactive means no such curve, though single readings can be large; an effect the other way counts as inactive or inconclusive. Unless noted, on the % scale 0 is the no-effect control and ±100 the full control effect.
SMILES,GALK inh,USP2a block,Coupling enz,USP1-UAF1 inh,VDR inh,PLK1 PBD inh
CN(C)C(=O)/C(C#N)=C\c1cc(Br)c(Sc2ccc(Cl)cc2)o1,-2%,0%,-51*,-17%,-29%,-14%
O=C1Cc2ccccc2C(=O)N1Cc1ccccc1,-3%,0%,-43*,3.2µM*,-2%,?
NC(CSS(=O)(=O)O)=NCCC12CC3CC(CC(O)(C3)C1)C2,4%,3%,-2,?,40µM*,12µM*
C/C=C/C(=O)N1CC2(CC(c3cccc(NC(=O)CCCCC)c3)=NO2)C[C@H]1C(N)=O (stereo partly specified),4%,5%,0,.,.,.
CC(=O)c1ccc(NC(=S)Nc2cccc(S(=O)(=O)Nc3c(C)n(C)n(-c4ccccc4)c3=O)c2)cc1,-1%,1%,3,-21%,-1%,24µM*
Cc1cc(NC(=O)CN2CCN(c3ccccn3)CC2)ccc1Br,.,-6%,0,-9%,5%,-7%
O=C(Nc1nc(=S)ss1)c1c(F)cccc1F,-4%,0%,1,-9%,6%,-4%
NC(=O)C1CCN(C2=C(NS(=O)(=O)c3ccc(Br)cc3)C(=O)c3ccccc3C2=O)CC1,.,-7%,-32*,?,?,-12%
CCOc1ccc(C2C=C(c3ccc(C)cc3)Nc3nnnn32)cc1 (stereo unspecified),5%,8%,3,-11%,0%,27µM*
O=C1NC(=O)/C(=C\c2ccc(N3CCOCC3)o2)N1,0%,3%,-5,-11%,25µM*,11%
CCOC(=O)c1c(C)n(C)c2ccc(O)c(CN3CCC(C)CC3)c12,1%,1%,1,6%,89µM*,-3%
COC(=O)c1c(C(=O)OC)c(-c2ccc(Cl)cc2)n2c1CS(=O)(=O)C2,0%,0%,3,0%,?,4.2µM*
COc1ccc(Nc2ccccc2N)cc1,-5%,3%,0,-5%,-30%,6%
Cc1ccc(CNC(=O)C2CC=CCC2C(=O)O)cc1 (stereo unspecified),3%,7%,0,-16%,-17%,-8%
O=C(NC(=S)N1CCN(C/C=C/c2ccccc2)CC1)c1c(F)cccc1F,1%,0%,1,-22%,1%,1%
COc1ccccc1Cc1c(-c2ccc(C#N)cc2)nc2ccc(Br)cn12,.,.,.,.,.,-13%
CC(=O)n1cc(C(C[N+](=O)[O-])SCCN)c2ccccc21 (stereo unspecified),.,-1%,-1,-23%,22µM*,5.3µM*
c1ccc(CCn2nnnc2CN2CCCc3ccccc32)cc1,-1%,2%,-1,-13%,-15%,13µM*
Cc1cc(Br)ccc1Nc1nc(N)nc(N)c1N=O,.,.,.,-5%,1%,-12%
CCOC(=O)c1c(NC(=O)Cc2cccs2)sc(C)c1C,-1%,2%,4,-3%,3%,-11%
CCN(CC)S(=O)(=O)c1ccc2oc(C(=O)N3CCOCC3)c(C)c2c1,1%,-3%,-1,-7%,-4%,-12%
Cc1ccc(C(=O)Nc2ccccn2)cc1S(=O)(=O)N1CCOCC1,.,2%,.,-18%,3%,-6%
Cc1cc2cc(C=C(C#N)C#N)c(Cl)nc2cc1C,0%,?,-1,-9%,50µM*,?
CCOC(=O)c1c(N)sc(-c2ccccc2)c1C,-2%,0%,2,-2%,-15%,19µM*
O=C(Oc1cccnc1)c1ccc(Cl)cc1,2%,2%,3,-21%,-1%,1%
SMILES,GALK inh,USP2a block,Coupling enz,USP1-UAF1 inh,VDR inh,PLK1 PBD inh
[O-][n+]1c2ccccc2cc2ccccc21,.,0%,.,-31%,-14%,24µM*
C=CCSc1nnc(NC(=O)c2nc(SCC)ncc2Cl)s1,-1%,5%,0,-16%,-6%,-8%
CCN1CCN(C(=S)c2ccc(OCC(=O)NCc3ccccc3)cc2)CC1,2%,0%,2,-28%,?,11µM*
S=C(NCCc1ccccc1)Nc1c(Cl)cccc1Cl,2%,1%,-1,-18%,-20%,27µM*
CCCC(c1nnnn1Cc1cccs1)N1CCN(C2CCCC2)CC1 (stereo unspecified),0%,-6%,1,-6%,-27%,27µM*
NC(=O)NC(CC(=O)OCC(=O)NC(=O)NCc1ccco1)c1ccc(Cl)cc1 (stereo unspecified),0%,-1%,3,-9%,-9%,-7%

# Assay outcomes from PubChem.
